Laboratory results published in PubChem BioAssay (EPA / NIEHS).
Calls of active or inactive are those of the source. The calls were made as follows: active = hit-call score of the fitted dose curve at least 0.9, where 1 is the maximum; inactive = score below 0.9.

Key:
[1] = ATG_E_Box_CIS: Attagene CIS-FACTORIAL HepG2 Assay for human Enhancer Box (E-box) (AID 2282936); settings: HepG2 E-box cis-reporter transcription, actives raise or lower the signal
Outline: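 HepG2 cells transiently transfected with multiplexed cis-element reporter units, dosed 24 h; reporter mRNA quantified by RT-PCR, 6-FAM labelling, HpaI digestion and capillary electrophoresis. E-box (USF1) signal fitted bidirectionally vs DMSO.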

[2] = ATG_M_61_CIS: Attagene CIS-FACTORIAL HepG2 Assay for M61 Transcription Factor (Internal Marker) (AID 2282937); settings: HepG2 Attagene CIS-FACTORIAL M61 internal marker reporter; actives raise or lower the signal
Outline: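 Transfect HepG2 with MRTUs; dose 24 h; isolate RNA; reverse-transcribe with DNase I treatment; PCR-amplify, FAM-label and cut with HpaI for 2 h at 37 C; resolve by CE. Bidirectional fitting against DMSO.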

[3] = ATG_EGR_CIS: Attagene CIS-FACTORIAL HepG2 Assay for human Early Growth Response 1 (EGR1) (AID 2282938); settings: HepG2 Attagene CIS-FACTORIAL EGR reporter mRNA; actives raise or lower the signal
Outline: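 After a 24 h treatment of transiently transfected HepG2 cells, total RNA was reverse-transcribed and reporter sequences PCR-amplified, labelled and run on capillary electrophoresis. Reporters sit under cis-regulatory promoters sensing endogenous factors.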

[4] = ATG_M_19_CIS: Attagene CIS-FACTORIAL HepG2 Assay for M19 Transcription Factor (Internal Marker) (AID 2282939); settings: HepG2 Attagene CIS-FACTORIAL M19 internal marker reporter; actives raise or lower the signal
Outline: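 In this multiplexed cell assay, transiently transfected HepG2 reporter units report endogenous transcription-factor activity; after 24 hours of treatment, labelled reporter cDNA fragments are quantified by capillary electrophoresis and fitted bidirectionally against DMSO.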

[5] = ATG_ERE_CIS: Attagene CIS-FACTORIAL HepG2 Assay for Estrogen Response Element (ERE) (AID 2282940); settings: HepG2 ERE cis-reporter, Attagene RNA transcript; actives raise or lower the signal
Outline: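 Measuring endogenous transcription factor output, the assay doses transfected HepG2 cells for 24 hours and quantifies reporter transcripts by fluorescent RT-PCR and capillary electrophoresis, with DMSO as baseline.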

[6] = ATG_Ets_CIS: Attagene CIS-FACTORIAL HepG2 Assay for human Erythroblast Transformation Specific (ETS) (AID 2282941); settings: HepG2 ETS cis-reporter transcription, actives raise or lower the signal
Outline: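 HepG2 cells transiently transfected with cis-promoter reporter transcription units were dosed for 24 h; reporter mRNA was measured by RT-PCR, 6-FAM primer extension, HpaI digestion and capillary electrophoresis, with bidirectional fitting against DMSO baseline.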

[7] = target: Hepatocyte nuclear factor 3-beta (Homo sapiens) (UniProt Q9Y261); experiment: ATG_FoxA2_CIS: Attagene CIS-FACTORIAL HepG2 Assay for human Forkhead box A2 (FOXA2) (AID 2282942); settings: HepG2 cis-reporter transcription factor activity, 24 h; actives raise or lower the signal
Outline: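 24 h dosing of HepG2 bearing cis-reporter constructs; mRNA readout by RT-PCR/CE fluorescence; bidirectional fit, DMSO baseline.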

[8] = ATG_FoxO_CIS: Attagene CIS-FACTORIAL HepG2 Assay for human Forkhead box O (FoxO) (AID 2282943); settings: HepG2 Attagene cis-reporter, FoxO element, mRNA; actives raise or lower the signal
Outline: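 HepG2 cells transiently transfected with cis-element-driven reporter units report endogenous FoxO activity. After 24 h chemical exposure, reporter mRNA quantified by RT-PCR, fluorescent labeling, HpaI digestion and capillary electrophoresis; bidirectional fit versus DMSO.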

[9] = ATG_GATA_CIS: Attagene CIS-FACTORIAL HepG2 Assay for human GATA Binding Protein (AID 2282944); settings: HepG2 GATA cis-element reporter, Attagene multiplex mRNA; actives raise or lower the signal
Outline: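 Measures endogenous transcription factor-driven reporter mRNA in HepG2 cells transiently carrying cis-regulated constructs. 24 h dosing; RNA via oligo(dT) reverse transcription, PCR, HpaI digestion, capillary electrophoresis; fitted relative to DMSO.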

[10] = ATG_GLI_CIS: Attagene CIS-FACTORIAL HepG2 Assay for human Zinc Finger Protein GLI1 (AID 2282945); settings: HepG2, Attagene cis-factorial reporter mRNA, GLI element; actives raise or lower the signal
Outline: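 Transiently transfected HepG2 cells report endogenous transcription factor activity via cis-element-driven reporter units. After 24 h compound exposure, reporter mRNA was measured by RT-PCR with capillary electrophoresis; bidirectional fitting against DMSO baseline.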

[11] = target: Bile acid receptor (Homo sapiens) (UniProt Q96RI1); experiment: ATG_IR1_CIS: Attagene CIS-FACTORIAL HepG2 Assay for human Nuclear Receptor Subfamily 1 Group H Member 4 (NR1H4), IR1 submotif (AID 2282946); settings: IR1 reporter transcription, actives raise or lower the signal
Outline: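 HepG2 cells transiently transfected with multiple cis-promoter-driven reporter units to measure endogenous transcription factor activity; 24 h exposure. Reporter mRNA read by RT-PCR, FAM labelling, HpaI digestion and capillary electrophoresis. Bidirectional fit versus DMSO.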

[12] = ATG_GRE_CIS: Attagene CIS-FACTORIAL HepG2 Assay for human Glucocorticoid Response Elements (GRE) (AID 2282947); settings: HepG2 GRE cis-reporter, Attagene multiplex mRNA; actives raise or lower the signal
Outline: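 Transiently transfected HepG2 cells carrying GRE cis-reporter units (endogenous TF activity) dosed 24 h; reporter mRNA quantified by RT-PCR, 6-FAM labelling, HpaI digestion and capillary electrophoresis. Bidirectional fit versus DMSO baseline.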

[13] = ATG_ISRE_CIS: Attagene CIS-FACTORIAL HepG2 Assay for human Interferon Regulatory Factor 1 (IRF1) binding to an Interferon-Stimulated Response Element (ISRE) (AID 2282948); settings: HepG2 ISRE cis-reporter (Attagene), mRNA transcription readout; actives raise or lower the signal
Outline: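 HepG2 cells transiently transfected with multiplexed cis-promoter reporter units; after 24 h compound exposure, reporter mRNA quantified by RT-PCR, FAM labelling, HpaI digestion and capillary electrophoresis. Bidirectional fit versus DMSO baseline.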

[14] = ATG_M_32_CIS: Attagene CIS-FACTORIAL HepG2 Assay for M32 Transcription Factor (Internal Marker) (AID 2282949); settings: HepG2 Attagene cis-factorial M32 reporter, mRNA; actives raise or lower the signal;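 also: background control marker of the multiplexed CIS panel rather than a real target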
Outline: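 Fluorescent capillary electrophoresis peaks of HpaI-digested, FAM-labelled RT-PCR reporter products give the signal. Source: transiently transfected human liver HepG2 cells, 24 h after chemical dosing; bidirectional fitting against DMSO.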

[15] = ATG_M_06_CIS: Attagene CIS-FACTORIAL HepG2 Assay for M06 Transcription Factor (Internal Marker) (AID 2282950); settings: HepG2 Attagene CIS-FACTORIAL M06 internal marker reporter; actives raise or lower the signal
Outline: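 One of many multiplexed endpoints: HepG2 reporter mRNA after 24 h dosing, detected by RT-PCR and capillary electrophoresis fluorescence; gain or loss of signal analysed against DMSO.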

[16] = target: Hypoxia-inducible factor 1-alpha (Homo sapiens) (UniProt Q16665); experiment: ATG_HIF1a_CIS: Attagene CIS-FACTORIAL HepG2 Assay for human Hypoxia Inducible Factor 1 (HIF1A) (AID 2282951); settings: HepG2 Attagene cis-factorial HIF1a reporter transcription; actives raise or lower the signal
Outline: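 After 24 h chemical exposure of reporter-transfected HepG2 cells, reporter cDNA was PCR-amplified, labelled by 6-FAM primer extension (2 min 95 C, 20 s 68 C, 10 min 72 C), HpaI-cut (2 h, 37 C) and analysed by CE.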

[17] = target: Hepatocyte nuclear factor 6 (Homo sapiens) (UniProt Q9UBC0); experiment: ATG_HNF6_CIS: Attagene CIS-FACTORIAL HepG2 Assay for human Hepatocyte Nuclear Factor 6 (HNF6) (AID 2282952); settings: HepG2 Attagene cis-factorial HNF6 reporter transcription; actives raise or lower the signal
Outline: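 HepG2 cells transiently transfected with cis-element-driven multiple reporter transcription units, dosed 24 h; reporter mRNA quantified by RT-PCR, FAM primer extension, HpaI digestion and capillary electrophoresis; bidirectional fit versus DMSO baseline.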

[18] = ATG_MRE_CIS: Attagene CIS-FACTORIAL HepG2 Assay for human Metal Responsive Element (MRE) (AID 2282954); settings: HepG2 MRE cis-reporter transcription, Attagene multiplex; actives raise or lower the signal
Outline: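 HepG2 cells transiently transfected with cis-element-driven reporter units; mRNA measured 24 h after dosing. Reporter transcripts quantified by RT-PCR, FAM labelling, HpaI digestion and capillary electrophoresis; bidirectional fit versus DMSO.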

[19] = ATG_PBREM_CIS: Attagene CIS-FACTORIAL HepG2 Assay for human Phenobarbital-responsive Enhancer Module (PBREM) (AID 2282955); settings: HepG2 PBREM cis-reporter, Attagene multiplexed transcription; actives raise or lower the signal
Outline: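 Measures endogenous factor action on a phenobarbital-responsive enhancer module. HepG2 transiently carrying cis reporters, 24 h treatment, mRNA read-out by RT-PCR plus capillary electrophoresis.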

[20] = target: Heat shock factor protein 1 (Homo sapiens) (UniProt Q00613); experiment: ATG_HSE_CIS: Attagene CIS-FACTORIAL HepG2 Assay for human Heat Shock Transcription Factor 1 (HSE) (AID 2282953); settings: HepG2 HSE cis-reporter, Attagene RNA transcription; actives raise or lower the signal
Outline: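 Using HepG2 with transfected cis-driven reporter constructs, compound effects on endogenous factor activity are scored as reporter mRNA change at 24 h. Detection: RT-PCR, HpaI digestion, capillary electrophoresis; bidirectional fitting to DMSO.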

Hepatocyte nuclear factor 3-beta (Homo sapiens), sequence (Q9Y261 whole entry, looked up): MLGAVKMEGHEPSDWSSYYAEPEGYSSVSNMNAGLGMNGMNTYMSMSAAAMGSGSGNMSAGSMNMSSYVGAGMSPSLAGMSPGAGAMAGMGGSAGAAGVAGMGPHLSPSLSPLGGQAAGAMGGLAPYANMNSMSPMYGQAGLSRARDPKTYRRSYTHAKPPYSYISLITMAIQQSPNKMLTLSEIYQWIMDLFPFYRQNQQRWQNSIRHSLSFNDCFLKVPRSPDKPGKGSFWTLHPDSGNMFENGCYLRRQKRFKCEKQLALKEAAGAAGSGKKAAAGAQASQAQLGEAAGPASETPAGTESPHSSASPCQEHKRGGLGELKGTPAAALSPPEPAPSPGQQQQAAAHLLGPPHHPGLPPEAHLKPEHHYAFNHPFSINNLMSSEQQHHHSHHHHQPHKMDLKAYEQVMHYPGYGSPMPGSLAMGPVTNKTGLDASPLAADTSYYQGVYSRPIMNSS
Hepatocyte nuclear factor 6 (Homo sapiens), sequence (Q9UBC0 whole entry, looked up): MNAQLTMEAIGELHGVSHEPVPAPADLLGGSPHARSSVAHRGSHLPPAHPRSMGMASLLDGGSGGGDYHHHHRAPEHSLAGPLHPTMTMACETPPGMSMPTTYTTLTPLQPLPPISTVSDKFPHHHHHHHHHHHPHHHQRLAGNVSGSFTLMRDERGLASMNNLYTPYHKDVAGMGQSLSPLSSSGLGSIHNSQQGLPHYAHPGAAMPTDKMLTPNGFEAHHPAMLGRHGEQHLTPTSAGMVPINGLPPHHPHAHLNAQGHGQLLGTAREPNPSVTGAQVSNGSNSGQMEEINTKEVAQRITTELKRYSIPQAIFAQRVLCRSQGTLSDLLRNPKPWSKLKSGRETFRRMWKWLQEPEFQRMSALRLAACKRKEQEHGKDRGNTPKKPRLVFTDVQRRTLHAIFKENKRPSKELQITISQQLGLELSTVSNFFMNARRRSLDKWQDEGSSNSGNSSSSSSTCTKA
Heat shock factor protein 1 (Homo sapiens), sequence (Q00613 whole entry, looked up): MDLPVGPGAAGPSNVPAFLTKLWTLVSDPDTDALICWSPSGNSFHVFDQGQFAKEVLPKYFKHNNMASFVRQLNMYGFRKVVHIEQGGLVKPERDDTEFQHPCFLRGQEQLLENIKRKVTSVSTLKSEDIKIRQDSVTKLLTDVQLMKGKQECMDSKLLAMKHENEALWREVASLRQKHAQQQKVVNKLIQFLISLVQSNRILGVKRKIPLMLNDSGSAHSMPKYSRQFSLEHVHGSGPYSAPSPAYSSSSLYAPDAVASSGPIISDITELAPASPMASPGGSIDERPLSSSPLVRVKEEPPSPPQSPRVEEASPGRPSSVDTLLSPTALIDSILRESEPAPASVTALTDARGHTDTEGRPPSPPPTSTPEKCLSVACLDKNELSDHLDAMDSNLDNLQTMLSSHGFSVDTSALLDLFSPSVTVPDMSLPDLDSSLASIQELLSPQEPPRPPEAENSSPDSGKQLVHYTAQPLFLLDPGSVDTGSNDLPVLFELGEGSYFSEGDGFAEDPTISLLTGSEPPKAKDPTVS
Hypoxia-inducible factor 1-alpha (Homo sapiens), sequence (Q16665 whole entry, looked up): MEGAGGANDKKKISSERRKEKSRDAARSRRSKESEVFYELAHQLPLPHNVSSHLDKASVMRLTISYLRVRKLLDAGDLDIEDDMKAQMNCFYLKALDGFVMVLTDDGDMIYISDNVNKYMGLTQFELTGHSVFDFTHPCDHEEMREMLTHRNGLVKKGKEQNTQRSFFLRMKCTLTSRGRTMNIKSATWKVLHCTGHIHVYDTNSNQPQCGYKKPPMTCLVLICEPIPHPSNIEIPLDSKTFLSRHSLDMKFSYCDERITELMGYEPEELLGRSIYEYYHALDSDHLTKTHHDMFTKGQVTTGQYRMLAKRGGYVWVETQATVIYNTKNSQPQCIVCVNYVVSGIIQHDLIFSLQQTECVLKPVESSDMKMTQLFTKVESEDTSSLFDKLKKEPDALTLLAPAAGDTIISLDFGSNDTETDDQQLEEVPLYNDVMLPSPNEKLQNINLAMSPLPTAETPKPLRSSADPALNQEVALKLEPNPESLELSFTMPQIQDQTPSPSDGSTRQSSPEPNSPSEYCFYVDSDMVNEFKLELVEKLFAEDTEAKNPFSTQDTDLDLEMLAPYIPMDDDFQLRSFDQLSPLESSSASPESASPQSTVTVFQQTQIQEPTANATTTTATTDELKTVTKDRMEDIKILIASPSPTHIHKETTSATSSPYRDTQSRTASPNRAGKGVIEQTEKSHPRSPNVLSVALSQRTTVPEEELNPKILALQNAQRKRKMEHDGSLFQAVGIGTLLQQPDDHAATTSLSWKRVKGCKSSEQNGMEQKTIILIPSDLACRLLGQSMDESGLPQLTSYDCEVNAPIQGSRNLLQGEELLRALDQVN
Bile acid receptor (Homo sapiens), sequence (Q96RI1 whole entry, looked up): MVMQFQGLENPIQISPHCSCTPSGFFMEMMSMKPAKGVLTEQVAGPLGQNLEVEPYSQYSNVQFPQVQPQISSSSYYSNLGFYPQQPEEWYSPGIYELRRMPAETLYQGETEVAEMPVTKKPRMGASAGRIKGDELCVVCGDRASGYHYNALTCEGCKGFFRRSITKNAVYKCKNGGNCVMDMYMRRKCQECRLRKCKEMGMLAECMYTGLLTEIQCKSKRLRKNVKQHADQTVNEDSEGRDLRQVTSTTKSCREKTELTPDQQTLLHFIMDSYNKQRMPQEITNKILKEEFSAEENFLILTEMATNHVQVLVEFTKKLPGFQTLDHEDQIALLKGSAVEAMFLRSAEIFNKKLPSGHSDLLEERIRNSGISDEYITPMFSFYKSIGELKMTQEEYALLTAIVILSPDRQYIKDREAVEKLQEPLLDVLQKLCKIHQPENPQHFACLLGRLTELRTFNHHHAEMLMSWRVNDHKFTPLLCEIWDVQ

## COC(=O)C1=C(C)NC(C)=C(C(=O)OCC(C)C)C1c1ccccc1[N+](=O)[O-] (centres undefined)
[1]
  AC50: 18.6 µM (active)
[2]
  outcome: inactive
[3]
  outcome: inactive
[4]
  outcome: inactive
[5]
  outcome: inactive
[6]
  outcome: inactive
[7]
  outcome: inactive
[8]
  outcome: inactive
[9]
  outcome: inactive
[10]
  outcome: inactive
[11]
  outcome: inactive
[12]
  outcome: inactive
[13]
  AC50: 11.1 µM (active)
[14]
  outcome: inactive
[15]
  outcome: inactive
[16]
  AC50: 18 µM (active)
[17]
  outcome: inactive
[18]
  outcome: inactive
[19]
  outcome: inactive

## CCOC(=O)NNc1nncc2ccccc12
[1]
  outcome: inactive
[2]
  outcome: inactive
[3]
  outcome: inactive
[4]
  outcome: inactive
[5]
  AC50: 60 µM (active)
[6]
  outcome: inactive
[7]
  outcome: inactive
[8]
  outcome: inactive
[9]
  outcome: inactive
[10]
  outcome: inactive
[11]
  outcome: inactive
[12]
  outcome: inactive
[13]
  outcome: inactive
[14]
  outcome: inactive
[15]
  outcome: inactive
[16]
  outcome: inactive
[17]
  outcome: inactive
[20]
  outcome: inactive
[18]
  outcome: inactive
[19]
  outcome: inactive

## CCOc1nc(F)cc2nc(S(=O)(=O)Nc3c(Cl)cccc3C(=O)OC)nn12
[1]
  outcome: inactive
[2]
  outcome: inactive
[3]
  outcome: inactive
[4]
  outcome: inactive
[5]
  outcome: inactive
[6]
  outcome: inactive
[7]
  outcome: inactive
[8]
  outcome: inactive
[9]
  outcome: inactive
[10]
  outcome: inactive
[11]
  outcome: inactive
[12]
  outcome: inactive
[13]
  outcome: inactive
[14]
  outcome: inactive
[15]
  outcome: inactive
[16]
  outcome: inactive
[17]
  outcome: inactive
[20]
  outcome: inactive
[18]
  outcome: inactive
[19]
  outcome: inactive

## CCCCCCCCCCCCCCCC[n+]1ccccc1
[1]
  outcome: inactive
[2]
  outcome: inactive
[3]
  outcome: inactive
[4]
  outcome: inactive
[5]
  outcome: inactive
[6]
  AC50: 9.08 µM (active)
[7]
  outcome: inactive
[8]
  outcome: inactive
[9]
  outcome: inactive
[10]
  AC50: 60.1 µM (active)
[11]
  outcome: inactive
[12]
  outcome: inactive
[13]
  AC50: 9.02 µM (active)
[14]
  outcome: inactive
[15]
  outcome: inactive
[16]
  outcome: inactive
[17]
  outcome: inactive
[20]
  outcome: inactive
[18]
  outcome: inactive

## Cc1ccc2oc(=O)ccc2c1
[1]
  outcome: inactive
[2]
  outcome: inactive
[3]
  outcome: inactive
[4]
  outcome: inactive
[5]
  outcome: inactive
[6]
  outcome: inactive
[7]
  outcome: inactive
[8]
  outcome: inactive
[9]
  outcome: inactive
[10]
  outcome: inactive
[11]
  outcome: inactive
[12]
  outcome: inactive
[13]
  outcome: inactive
[14]
  outcome: inactive
[15]
  outcome: inactive
[16]
  outcome: inactive
[17]
  outcome: inactive
[20]
  outcome: inactive
[19]
  outcome: inactive

## O=S(=O)(O)CC(O)CCl (centres undefined)
[1]
  outcome: inactive
[2]
  outcome: inactive
[3]
  outcome: inactive
[4]
  outcome: inactive
[5]
  outcome: inactive
[6]
  outcome: inactive
[7]
  outcome: inactive
[8]
  outcome: inactive
[9]
  outcome: inactive
[10]
  outcome: inactive
[11]
  outcome: inactive
[13]
  outcome: inactive
[14]
  outcome: inactive
[15]
  outcome: inactive
[16]
  outcome: inactive
[17]
  outcome: inactive
[20]
  outcome: inactive
[18]
  outcome: inactive
[19]
  outcome: inactive

## O=[N+]([O-])c1ccc(CO)cc1
[1]
  outcome: inactive
[2]
  outcome: inactive
[3]
  outcome: inactive
[4]
  outcome: inactive
[5]
  outcome: inactive
[6]
  outcome: inactive
[7]
  outcome: inactive
[8]
  outcome: inactive
[9]
  outcome: inactive
[10]
  outcome: inactive
[11]
  outcome: inactive
[12]
  outcome: inactive
[13]
  outcome: inactive
[14]
  outcome: inactive
[16]
  outcome: inactive
[17]
  outcome: inactive
[20]
  outcome: inactive
[18]
  outcome: inactive
